Assays:
[1] = biological target: T1, Aurora kinase A (Homo sapiens) (UniProt O14965); conditions: at 1 µM;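 also: values are mean percent inhibition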
T1 sequence (whole entry): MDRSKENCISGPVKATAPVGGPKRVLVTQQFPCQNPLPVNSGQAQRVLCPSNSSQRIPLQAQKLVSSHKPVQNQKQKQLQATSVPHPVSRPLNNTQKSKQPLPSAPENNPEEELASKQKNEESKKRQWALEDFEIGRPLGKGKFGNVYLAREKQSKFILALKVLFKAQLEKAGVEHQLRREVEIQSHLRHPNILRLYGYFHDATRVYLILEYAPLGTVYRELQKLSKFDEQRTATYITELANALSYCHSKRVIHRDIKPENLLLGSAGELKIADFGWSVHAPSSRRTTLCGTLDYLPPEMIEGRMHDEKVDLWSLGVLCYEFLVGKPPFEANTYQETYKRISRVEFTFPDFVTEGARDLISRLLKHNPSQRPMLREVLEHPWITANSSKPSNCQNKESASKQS

[2] = biological target: Aurora kinase B (Homo sapiens) (UniProt Q96GD4); conditions: at 0.1 µM
Chain of Aurora kinase B (Homo sapiens) (Q96GD4 whole entry): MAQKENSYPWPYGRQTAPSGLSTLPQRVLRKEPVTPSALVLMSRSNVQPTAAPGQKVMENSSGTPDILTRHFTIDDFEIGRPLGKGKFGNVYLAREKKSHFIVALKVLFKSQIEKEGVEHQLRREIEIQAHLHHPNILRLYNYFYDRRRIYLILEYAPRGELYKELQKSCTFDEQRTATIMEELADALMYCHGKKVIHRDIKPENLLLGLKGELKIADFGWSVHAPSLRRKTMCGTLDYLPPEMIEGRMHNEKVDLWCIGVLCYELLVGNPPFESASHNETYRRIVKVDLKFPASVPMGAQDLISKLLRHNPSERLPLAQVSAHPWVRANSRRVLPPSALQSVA

[3] = biological target: Aurora kinase B (Homo sapiens) (UniProt Q96GD4); conditions: at 1 µM
[4] = biological target: T2, Aurora kinase C (Homo sapiens) (UniProt Q9UQB9); conditions: at 0.1 µM
T2 sequence (whole entry): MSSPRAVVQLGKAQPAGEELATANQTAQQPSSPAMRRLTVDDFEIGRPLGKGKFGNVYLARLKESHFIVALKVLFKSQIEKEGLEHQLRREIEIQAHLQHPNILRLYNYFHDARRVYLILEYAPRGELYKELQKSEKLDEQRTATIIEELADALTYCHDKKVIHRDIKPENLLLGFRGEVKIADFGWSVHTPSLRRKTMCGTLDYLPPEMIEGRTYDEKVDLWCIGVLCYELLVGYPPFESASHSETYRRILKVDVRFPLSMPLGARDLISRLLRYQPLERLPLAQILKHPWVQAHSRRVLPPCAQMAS

[5] = biological target: T2, Aurora kinase C (Homo sapiens); conditions: at 1 µM
[6] = biological target: Serine/threonine-protein kinase 10 (Homo sapiens) (UniProt O94804); conditions: at 0.1 µM
Chain of Serine/threonine-protein kinase 10 (Homo sapiens) (O94804 whole entry, looked up): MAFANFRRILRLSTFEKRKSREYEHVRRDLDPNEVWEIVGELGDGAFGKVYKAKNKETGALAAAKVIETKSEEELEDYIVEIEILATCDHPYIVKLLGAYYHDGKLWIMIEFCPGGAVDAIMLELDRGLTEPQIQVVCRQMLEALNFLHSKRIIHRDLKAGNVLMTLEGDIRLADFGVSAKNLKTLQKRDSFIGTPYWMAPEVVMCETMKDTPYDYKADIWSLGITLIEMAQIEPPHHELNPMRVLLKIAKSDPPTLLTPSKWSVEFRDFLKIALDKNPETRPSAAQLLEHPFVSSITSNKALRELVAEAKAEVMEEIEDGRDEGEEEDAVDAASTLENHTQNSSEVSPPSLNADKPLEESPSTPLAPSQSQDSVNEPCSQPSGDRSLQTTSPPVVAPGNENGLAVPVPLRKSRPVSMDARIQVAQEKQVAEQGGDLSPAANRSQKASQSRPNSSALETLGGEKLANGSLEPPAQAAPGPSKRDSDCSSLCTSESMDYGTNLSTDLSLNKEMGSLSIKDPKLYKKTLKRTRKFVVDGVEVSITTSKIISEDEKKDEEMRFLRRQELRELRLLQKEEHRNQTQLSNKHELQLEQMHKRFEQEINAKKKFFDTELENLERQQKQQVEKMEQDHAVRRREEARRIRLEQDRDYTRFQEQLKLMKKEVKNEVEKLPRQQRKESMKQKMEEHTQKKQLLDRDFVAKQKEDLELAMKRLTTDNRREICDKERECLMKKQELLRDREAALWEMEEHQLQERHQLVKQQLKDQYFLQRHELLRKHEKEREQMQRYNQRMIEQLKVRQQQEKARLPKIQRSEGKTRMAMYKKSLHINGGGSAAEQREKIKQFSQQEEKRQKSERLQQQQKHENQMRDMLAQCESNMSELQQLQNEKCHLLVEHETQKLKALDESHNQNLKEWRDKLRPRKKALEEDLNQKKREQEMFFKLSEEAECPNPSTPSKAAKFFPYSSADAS

[7] = biological target: Serine/threonine-protein kinase 10 (Homo sapiens) (UniProt O94804); conditions: at 1 µM
[8] = biological target: T3, Mitogen-activated protein kinase kinase kinase kinase 2 (Homo sapiens) (UniProt Q12851); conditions: at 0.1 µM
T3 sequence (whole entry): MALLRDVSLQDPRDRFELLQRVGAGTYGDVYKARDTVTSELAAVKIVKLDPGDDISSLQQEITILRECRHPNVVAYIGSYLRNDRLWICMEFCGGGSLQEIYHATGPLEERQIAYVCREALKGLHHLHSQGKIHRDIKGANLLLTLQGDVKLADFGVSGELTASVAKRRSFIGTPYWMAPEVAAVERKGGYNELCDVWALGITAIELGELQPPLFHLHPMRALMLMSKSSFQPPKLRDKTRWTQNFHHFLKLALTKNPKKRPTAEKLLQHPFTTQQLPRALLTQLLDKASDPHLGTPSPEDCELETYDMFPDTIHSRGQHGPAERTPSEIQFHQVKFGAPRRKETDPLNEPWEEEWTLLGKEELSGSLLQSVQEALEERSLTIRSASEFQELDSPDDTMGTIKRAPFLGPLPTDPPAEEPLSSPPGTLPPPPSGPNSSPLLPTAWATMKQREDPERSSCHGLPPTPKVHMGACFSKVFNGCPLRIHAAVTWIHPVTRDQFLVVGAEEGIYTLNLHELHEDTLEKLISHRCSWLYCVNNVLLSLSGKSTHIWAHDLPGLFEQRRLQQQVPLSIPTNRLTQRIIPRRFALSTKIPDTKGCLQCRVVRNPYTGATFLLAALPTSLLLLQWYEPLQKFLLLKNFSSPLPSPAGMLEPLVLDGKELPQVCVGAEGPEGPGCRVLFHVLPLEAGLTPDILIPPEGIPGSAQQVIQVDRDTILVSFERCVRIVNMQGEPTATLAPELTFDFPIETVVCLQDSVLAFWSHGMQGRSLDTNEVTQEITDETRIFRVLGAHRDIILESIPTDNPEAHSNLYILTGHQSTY

[9] = biological target: T3, Mitogen-activated protein kinase kinase kinase kinase 2 (Homo sapiens); conditions: at 1 µM
[10] = biological target: Mitogen-activated protein kinase kinase kinase kinase 4 (Homo sapiens) (UniProt O95819); conditions: at 0.1 µM
Chain of Mitogen-activated protein kinase kinase kinase kinase 4 (Homo sapiens) (O95819 2-1239 limits assumed): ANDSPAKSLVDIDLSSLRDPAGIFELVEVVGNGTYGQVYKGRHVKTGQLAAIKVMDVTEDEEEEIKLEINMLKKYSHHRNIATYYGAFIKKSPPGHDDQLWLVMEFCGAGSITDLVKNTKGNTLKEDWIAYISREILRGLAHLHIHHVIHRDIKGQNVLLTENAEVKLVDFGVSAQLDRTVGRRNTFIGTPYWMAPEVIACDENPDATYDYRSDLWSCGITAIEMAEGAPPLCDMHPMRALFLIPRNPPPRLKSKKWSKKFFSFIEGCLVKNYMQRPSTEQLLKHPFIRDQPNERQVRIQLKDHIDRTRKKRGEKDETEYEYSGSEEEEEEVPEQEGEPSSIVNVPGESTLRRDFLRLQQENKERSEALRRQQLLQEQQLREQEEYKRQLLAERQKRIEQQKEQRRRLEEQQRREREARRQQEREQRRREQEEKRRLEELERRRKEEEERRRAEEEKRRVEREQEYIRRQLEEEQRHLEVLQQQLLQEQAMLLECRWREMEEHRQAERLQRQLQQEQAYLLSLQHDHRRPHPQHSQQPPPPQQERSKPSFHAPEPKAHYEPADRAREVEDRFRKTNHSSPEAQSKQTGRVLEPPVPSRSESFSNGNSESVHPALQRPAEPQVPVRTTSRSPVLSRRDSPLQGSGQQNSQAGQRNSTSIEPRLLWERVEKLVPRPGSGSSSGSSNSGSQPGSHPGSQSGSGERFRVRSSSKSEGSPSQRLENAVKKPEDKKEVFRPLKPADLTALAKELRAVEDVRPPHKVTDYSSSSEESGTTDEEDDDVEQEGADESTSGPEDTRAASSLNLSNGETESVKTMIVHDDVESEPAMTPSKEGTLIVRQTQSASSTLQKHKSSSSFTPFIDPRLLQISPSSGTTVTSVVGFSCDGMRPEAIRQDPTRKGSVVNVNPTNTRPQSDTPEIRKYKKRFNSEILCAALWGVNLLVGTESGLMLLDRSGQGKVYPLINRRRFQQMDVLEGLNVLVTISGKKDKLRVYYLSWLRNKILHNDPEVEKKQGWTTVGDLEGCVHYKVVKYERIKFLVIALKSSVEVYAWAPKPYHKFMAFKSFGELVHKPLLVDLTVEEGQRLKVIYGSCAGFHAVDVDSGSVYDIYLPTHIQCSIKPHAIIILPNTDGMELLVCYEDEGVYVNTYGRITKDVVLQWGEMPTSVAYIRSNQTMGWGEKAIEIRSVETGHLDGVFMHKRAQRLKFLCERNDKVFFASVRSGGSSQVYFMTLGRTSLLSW

[11] = biological target: Mitogen-activated protein kinase kinase kinase kinase 4 (Homo sapiens) (UniProt O95819); conditions: at 1 µM
[12] = biological target: Dual specificity mitogen-activated protein kinase kinase 1 (Homo sapiens) (UniProt Q02750); conditions: at 0.1 µM
Chain of Dual specificity mitogen-activated protein kinase kinase 1 (Homo sapiens) (Q02750 whole entry): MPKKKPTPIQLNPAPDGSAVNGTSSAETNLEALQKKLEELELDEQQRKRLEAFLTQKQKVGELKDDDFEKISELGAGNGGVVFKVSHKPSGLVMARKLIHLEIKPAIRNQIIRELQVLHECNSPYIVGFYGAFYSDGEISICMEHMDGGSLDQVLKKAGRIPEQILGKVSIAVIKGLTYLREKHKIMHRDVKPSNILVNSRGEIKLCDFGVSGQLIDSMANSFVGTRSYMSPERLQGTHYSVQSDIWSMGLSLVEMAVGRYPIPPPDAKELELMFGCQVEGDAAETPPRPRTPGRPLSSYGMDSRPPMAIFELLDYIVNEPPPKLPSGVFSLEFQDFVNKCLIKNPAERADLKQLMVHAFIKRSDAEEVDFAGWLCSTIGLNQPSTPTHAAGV

[13] = biological target: Dual specificity mitogen-activated protein kinase kinase 1 (Homo sapiens) (UniProt Q02750); conditions: at 1 µM
[14] = biological target: Misshapen-like kinase 1 (Homo sapiens) (UniProt Q8N4C8); conditions: at 0.1 µM
Chain of Misshapen-like kinase 1 (Homo sapiens) (Q8N4C8 whole entry, looked up): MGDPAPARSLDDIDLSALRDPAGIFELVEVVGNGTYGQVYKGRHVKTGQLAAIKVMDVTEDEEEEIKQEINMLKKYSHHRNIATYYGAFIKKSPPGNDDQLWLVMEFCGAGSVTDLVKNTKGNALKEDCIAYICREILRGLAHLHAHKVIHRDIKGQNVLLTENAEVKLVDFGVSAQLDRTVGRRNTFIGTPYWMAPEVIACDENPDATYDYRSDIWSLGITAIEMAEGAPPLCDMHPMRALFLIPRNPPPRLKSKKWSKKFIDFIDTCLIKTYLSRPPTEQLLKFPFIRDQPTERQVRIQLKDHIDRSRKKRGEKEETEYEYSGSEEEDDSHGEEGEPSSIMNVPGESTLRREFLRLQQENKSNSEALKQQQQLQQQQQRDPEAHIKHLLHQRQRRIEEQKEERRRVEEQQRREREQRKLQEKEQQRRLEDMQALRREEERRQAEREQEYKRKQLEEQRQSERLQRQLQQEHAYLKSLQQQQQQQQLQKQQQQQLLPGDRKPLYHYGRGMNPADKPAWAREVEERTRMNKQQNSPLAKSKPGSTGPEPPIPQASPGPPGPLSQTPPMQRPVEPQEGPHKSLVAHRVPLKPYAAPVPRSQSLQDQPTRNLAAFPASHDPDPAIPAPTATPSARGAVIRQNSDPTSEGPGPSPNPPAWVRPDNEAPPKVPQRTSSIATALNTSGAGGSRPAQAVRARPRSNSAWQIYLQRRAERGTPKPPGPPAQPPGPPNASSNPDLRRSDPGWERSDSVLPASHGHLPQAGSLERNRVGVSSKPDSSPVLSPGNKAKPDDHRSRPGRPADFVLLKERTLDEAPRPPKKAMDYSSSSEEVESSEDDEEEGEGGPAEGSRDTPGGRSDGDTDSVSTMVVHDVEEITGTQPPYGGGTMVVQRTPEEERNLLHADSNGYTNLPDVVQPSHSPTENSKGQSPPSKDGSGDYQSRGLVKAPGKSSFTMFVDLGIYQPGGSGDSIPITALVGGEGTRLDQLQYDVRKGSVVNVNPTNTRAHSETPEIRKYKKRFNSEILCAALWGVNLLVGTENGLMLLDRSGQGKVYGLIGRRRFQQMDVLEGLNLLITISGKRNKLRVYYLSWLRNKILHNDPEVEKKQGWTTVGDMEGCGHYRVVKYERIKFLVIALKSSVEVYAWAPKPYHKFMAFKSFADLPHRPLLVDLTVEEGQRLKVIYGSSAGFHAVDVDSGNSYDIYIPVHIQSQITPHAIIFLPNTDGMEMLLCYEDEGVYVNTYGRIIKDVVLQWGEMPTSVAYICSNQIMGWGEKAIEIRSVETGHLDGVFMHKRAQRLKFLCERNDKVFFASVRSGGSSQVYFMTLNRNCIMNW

[15] = biological target: Misshapen-like kinase 1 (Homo sapiens) (UniProt Q8N4C8); conditions: at 1 µM
[16] = biological target: T4, Serine/threonine-protein kinase 4 (Homo sapiens) (UniProt Q13043); conditions: at 0.1 µM
T4 sequence (whole entry): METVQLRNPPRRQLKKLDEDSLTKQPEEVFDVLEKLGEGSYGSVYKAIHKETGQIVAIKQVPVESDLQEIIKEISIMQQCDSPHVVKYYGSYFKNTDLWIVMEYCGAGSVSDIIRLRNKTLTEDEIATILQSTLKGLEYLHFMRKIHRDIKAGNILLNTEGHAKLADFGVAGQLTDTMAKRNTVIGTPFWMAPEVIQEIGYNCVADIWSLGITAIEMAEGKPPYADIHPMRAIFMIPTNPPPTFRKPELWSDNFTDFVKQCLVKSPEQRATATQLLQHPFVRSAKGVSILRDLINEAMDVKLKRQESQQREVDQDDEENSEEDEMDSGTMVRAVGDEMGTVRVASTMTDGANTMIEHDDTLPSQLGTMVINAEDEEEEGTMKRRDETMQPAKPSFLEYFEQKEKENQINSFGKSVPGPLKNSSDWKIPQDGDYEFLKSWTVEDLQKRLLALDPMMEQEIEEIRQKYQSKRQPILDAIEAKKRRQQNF

[17] = biological target: T4, Serine/threonine-protein kinase 4 (Homo sapiens); conditions: at 1 µM
[18] = biological target: T5, Serine/threonine-protein kinase 3 (Homo sapiens) (UniProt Q13188); conditions: at 0.1 µM
T5 sequence (whole entry): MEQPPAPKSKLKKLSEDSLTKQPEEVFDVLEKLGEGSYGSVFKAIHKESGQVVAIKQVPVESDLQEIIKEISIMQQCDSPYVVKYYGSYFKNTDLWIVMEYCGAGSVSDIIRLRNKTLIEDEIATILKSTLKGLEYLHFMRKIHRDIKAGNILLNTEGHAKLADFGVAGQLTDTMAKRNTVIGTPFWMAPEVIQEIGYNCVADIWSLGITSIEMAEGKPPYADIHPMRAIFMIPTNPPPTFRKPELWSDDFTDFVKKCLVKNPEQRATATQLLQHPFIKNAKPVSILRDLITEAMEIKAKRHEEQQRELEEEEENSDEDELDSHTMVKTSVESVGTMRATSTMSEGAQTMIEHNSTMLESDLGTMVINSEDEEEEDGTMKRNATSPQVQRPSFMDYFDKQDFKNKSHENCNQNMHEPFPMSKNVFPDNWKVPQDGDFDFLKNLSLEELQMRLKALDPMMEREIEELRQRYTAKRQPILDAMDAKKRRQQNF

[19] = biological target: T5, Serine/threonine-protein kinase 3 (Homo sapiens); conditions: at 1 µM
[20] = biological target: Serine/threonine-protein kinase 26 (Homo sapiens) (UniProt Q9P289); conditions: at 0.1 µM
Chain of Serine/threonine-protein kinase 26 (Homo sapiens) (Q9P289 2-416 limits assumed): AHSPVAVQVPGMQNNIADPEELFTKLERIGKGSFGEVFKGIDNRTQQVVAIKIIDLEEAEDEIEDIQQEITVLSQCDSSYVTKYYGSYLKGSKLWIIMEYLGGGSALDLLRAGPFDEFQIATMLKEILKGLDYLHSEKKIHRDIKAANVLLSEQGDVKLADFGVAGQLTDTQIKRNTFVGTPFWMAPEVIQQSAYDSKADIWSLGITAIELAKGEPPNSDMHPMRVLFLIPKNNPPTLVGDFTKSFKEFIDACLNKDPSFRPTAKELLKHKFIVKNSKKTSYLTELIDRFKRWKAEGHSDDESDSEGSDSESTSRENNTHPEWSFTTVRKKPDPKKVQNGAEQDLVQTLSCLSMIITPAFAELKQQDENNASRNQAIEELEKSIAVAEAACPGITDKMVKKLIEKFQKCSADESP

SMILES | inhibition [1] | inhibition [2] | inhibition [3] | inhibition [4] | inhibition [5] | inhibition [6] | inhibition [7] | inhibition [8] | inhibition [9] | inhibition [10] | inhibition [11] | inhibition [12] | inhibition [13] | inhibition [14] | inhibition [15] | inhibition [16] | inhibition [17] | inhibition [18] | inhibition [19] | inhibition [20]
Cc1cccc(-c2n[nH]cc2-c2ccc3ncccc3n2)n1 | 2.37% | -1.18% | 4.2% | 0.3% | -2.95% | 3.36% | 7.9% | 1.72% | 0.72% | 5.33% | 30.9% | 1.75% | 1.88% | 4.05% | 19.5% | -0.22% | 0.4% | -0.46% | 0.93% | -1.15%
CCN1CCC(CC(=O)Nc2n[nH]c3nc(-c4cccs4)c(Br)cc23)CC1 | 0.27% | -0.51% | 3.7% | -1.4% | -3.08% | -1.57% | 1.93% | 0.32% | 2.2% | 0.23% | 9.82% | -3.83% | -4.66% | -1.72% | 5.84% | -4.72% | -4.38% | -4.72% | -2.74% | 2.05%
Cc1cc(O)cc(C)c1/C=C/c1cncc(-c2nn[nH]n2)c1 | -0.41% | -2.87% | 1.12% | -3.31% | -0.15% | 5.3% | 39.7% | 1.25% | 5.33% | 8.4% | 25.3% | 6.51% | 5.24% | 9.23% | 21.7% | 3.48% | 9.22% | 4.45% | 10.7% | -1.84%
CC(=O)Nc1cccc(C#Cc2cncnc2Nc2ccc(OCc3cccc(F)c3)c(Cl)c2)n1 | 2.65% | 3.23% | 1.96% | 3.46% | -5.73% | 4.04% | 14.4% | 2.81% | 2.04% | -0.3% | 8.1% | -0.39% | -1.7% | 0.33% | 10.7% | 4% | 7.41% | 3.99% | 8.13% | 2.55%
COc1cccc(-n2ncc3c(N/N=C/c4cccc(F)c4)ncnc32)c1 | 16.9% | -1% | 7.83% | -2.12% | 1.75% | 3.91% | 11.8% | 1.55% | 4.59% | 7.45% | 35% | 3.46% | 3.27% | 7.28% | 25.8% | 3.89% | 8.39% | 2.89% | 6.96% | -0.8%
CC(C)=Cc1cccc2c1/C(=N/Nc1ccc(S(N)(=O)=O)cc1)C(=O)N2 | 93.1% | 8.72% | 45% | 5.14% | 65.6% | 1.18% | 10.2% | 1.89% | 6.11% | 3.27% | 31.3% | 0.02% | 2.23% | 3.63% | 25.1% | 66.6% | 84.5% | 52.6% | 82.4% | 4.55%
Cc1ccc(NC(=O)c2ccnc(N3CCCC3)c2)cc1-c1ccc(C(=O)NCC2CC2)cc1 | 4.67% | 1.95% | 6.5% | -0.41% | 7.12% | 3.49% | 7.84% | 3.82% | 13.5% | 10% | 10.9% | 5.95% | 5.8% | 11.6% | 10.5% | 8.79% | 9.83% | 9.39% | 9.53% | 4.41%
COc1ccc(-c2coc3ncnc(N)c23)cc1 | 7.06% | 3.4% | 8.81% | 1.56% | 15.3% | 3.11% | 8.06% | 1.83% | 6.08% | 4.43% | 10.2% | 5.34% | 5.29% | 12.5% | 8.75% | 7.11% | 8.23% | 6.08% | 6.94% | -0.2%
O=C1NC(=O)C(c2ccccc2Cl)=C1Nc1cccc(O)c1 | 11.6% | 2.88% | 7.74% | 1.84% | 7.14% | 8.75% | 49.3% | 1.12% | 2.09% | 3.71% | 6.87% | 1.44% | 1.89% | 3.8% | 5.96% | 7.3% | 27.2% | 7.12% | 22.5% | -0.62%
Cc1nnc(-c2ccc(C)c(-c3ccc(C(=O)Nc4cccc(C#N)c4)cc3)c2)o1 | 5.96% | 2.83% | 4.74% | 1.31% | -2.81% | 4.18% | 5.45% | -0.38% | 2.09% | 5.31% | 10.6% | 2.51% | 1.55% | 4.46% | 9.13% | 1.52% | 6% | 2.65% | 6.4% | -1.07%
CCn1c(-c2nonc2N)nc2c(C#CC(C)(C)O)nc(CN3CCCC3)cc21 | 3.35% | 0.07% | 4.15% | 0.15% | 23.3% | -1.82% | 1.24% | 1.94% | 1.87% | 1.68% | 1.37% | 0.73% | -0.46% | 2.4% | 0.35% | -1.15% | 0.25% | -2.44% | -2.27% | -0.36%
CCCN1CCC=C(c2ccc(Nc3nc(Nc4ccccc4C(N)=O)c4cc[nH]c4n3)c(C)c2)C1 | 32.6% | 5.03% | 12.8% | 1.85% | 13.7% | 8.52% | 14.9% | 6.05% | 35.5% | 19.2% | 65.3% | 7.02% | 28.7% | 14.8% | 55.2% | 9.53% | 42.5% | 5.37% | 21.2% | -2.63%
NCc1ccc(-c2nc(-c3ccc(Cl)c(O)c3)c(-c3ccncc3)[nH]2)cc1 | 9.73% | 1.17% | 6.56% | 1.89% | 5.03% | 1.42% | 23.7% | 3.14% | 4.41% | 4.02% | 17.2% | 0.8% | 2.23% | 4.99% | 14.1% | 0.18% | 0.25% | -1% | -1.23% | 0.12%
